# Laboratory results from publication PMC12136788.
# Changes are numbered by the printed parent chain. Over roughly 24,000 sequences, “enrichment r” has its median near 0.99; the highest 2% begin near 3.7. For the sample, the highest values were picked, then their nearest neighbours and some sequences at random.
# B1: chr1:66485654:66485655:+_ENSMUSG00000015222_ENSMUST00000024639|mus_mus|motif|central (ssRNA)
# RNA: GGGAGUUCUACAGUCCGACGAUCAAUUUUUUAUAUAAAAUUGUAACAAUUACUACAGUUGGGGGAUGAAAUUAUUUCUCGGUGGUUUGUAAAGAAUGAAUAUGACACCUGCUCAGAGCCCACUCCUGCCAAGAGCUCAUGCCUCAACAGAGGAUUGAGCAUCA
# B2: chr1:66485654:66485655:+_ENSMUSG00000015222_ENSMUST00000024639|mus_mus|FALSE|FALSE (ssRNA)
# RNA: B1 RNA with G80U, G81A
# B3: chr1:58468927:58468928:-_ENSMUSG00000026034_ENSMUST00000148330|mus_mus|mus_mus_mus_hu_False|18_78 (ssRNA)
# RNA: GGGAGUUCUACAGUCCGACGAUCAAUUACUGAAAAAGAUGUUCAUUACCUUAGCUAGGCCAUGUAUGAACCAAAUUACCCAAACAAAAUAAACAUGGCAAUAUAAAAAUGUUAAGAAAAUAACUUACUGUACAAAAUAACUUACAACAGAGGAUUGAGCAUCA
# B4: chr14:62214197:62214198:+_ENSG00000100644_ENST00000337138|hu_hu|FALSE|FALSE (ssRNA)
# RNA: GGGAGUUCUACAGUCCGACGAUCAGCAUUAUUAUUUAUGUAAAAUGUGAAAAAAAAGGUGUAAAAAUUUUUCAACUGCCUAUGAUCAUGAUGAAAGGUUACUGCCUUCUUACAAAAAUUAUAUUGGCAUCUUCUUAAAAAUAACAACAGAGGAUUGAGCAUCA
# B5: chr10:117127018:117127019:-_ENSMUSG00000020184_ENSMUST00000020408|mus_hu|FALSE|FALSE (ssRNA)
# RNA: GGGAGUUCUACAGUCCGACGAUCAACAGAGCAAGACUCGGUCUCAAAAAAAAUAAUAAGUUACAUUUAAAUGUCAUAUACAUAUUUAAGAAAAAAAAAAACCAAGUACUUCUCAUUUAAGACAGAGUAGAAAUUAUUUAAAAUCAACAGAGGAUUGAGCAUCA
# B6: chrX:17854524:17854525:+_ENSMUSG00000037369_ENSMUST00000044484|mus_hu|motif|central (ssRNA)
# RNA: GGGAGUUCUACAGUCCGACGAUCUCGUGAAUUACUCUCAUUAGUGACAAAAAGCAGAUCAAAAACCUCCACUUCACAAAUGCGGCAGUAAUGAGCUGGUUCUUCUUUUGUCCGCCCAUGCCAUAUAAUCUCUUUUCCUGCAGCCAACAGAGGAUUGAGCAUCA
# B7: chr14:48151594:48151595:+_ENSMUSG00000037536_ENSMUST00000168833|mus_mus|FALSE|FALSE (ssRNA)
# RNA: GGGAGUUCUACAGUCCGACGAUCAUUGAAGUUUUUUUAAAAAAUUUUUAACCAGACAAAAGGAUGCACAACAUUUUAAUCUAUUAUAUGAUAUUGUCUUAUUCUGUGGUGAUUAUGUUUAGUCAGCUGUUCAUAAUAUACAAUCAACAGAGGAUUGAGCAUCA
# B8: chr1:58468927:58468928:-_ENSMUSG00000026034_ENSMUST00000148330|mus_mus|mus_mus_mus_hu_False|58_78 (ssRNA)
# RNA: B3 RNA with C78U, C80U, C84A, A118U, A119U, A122C, C123A, U124A, U125A, A126G
# B9: 30669026_30669146_122_CDS_ENSG00000108666_ENST00000577809|human|control|control (ssRNA)
# RNA: GGGAGUUCUACAGUCCGACGAUCGCGAUAGCUGUAAAGACAGUAGUGGCUGCUGGACGGCGGCUCGAGUCUCCGCUCCUCGGCUGAGCCUCCCUCUUCGCUGCUCUCUAGUUCCUUUUCAUCUCCAUCCAUCGACUCCUGCAACAACAGAGGAUUGAGCAUCA
# B10: 23382874_23385586_565_CDS_ENSMUSG00000026158_ENSMUST00000027343|mouse|control|control (ssRNA)
# RNA: GGGAGUUCUACAGUCCGACGAUCUUCUCUCAGGGGGAAAAGCCAUUGGAUGUACGUGUGGUUGUGCUCCAGCUUCUCGUAGUCCCCUUUCCACUUAUUUAGAACCUCUUCAAUGUAAACACCAUCCGGCUUAAAUGGAAUUUUCAACAGAGGAUUGAGCAUCA
# B11: chr1:39494447:39494448:+_ENSG00000168653_ENST00000372967|hu_mus|hu_hu_hu_mus_False|58_68 (ssRNA)
# RNA: GGGAGUUCUACAGUCCGACGAUCGCACCGAGCGGCGUUCUUAUAGGGCUGUUCUGCGCUUAGGAACGUCAACCAUCGAUCUAUGUUGAUGCCCAGCUUUUUCUGUAUGUCAAGGAAAGGCAUGGCUCUGCAGUGCCCUUGUCACAACAGAGGAUUGAGCAUCA
# B12: chr3:179287964:179287965:+_ENSG00000136518_ENST00000429709|hu_hu|hu_hu_hu_mus_True|38_38 (ssRNA)
# RNA: GGGAGUUCUACAGUCCGACGAUCCUUGAGUGGUGAGAUGGCCUCCAUGUUCUCCCUGGGCACGCGGAGGGCAUUGGUGUCUAUGUAGUAGGUGGGCCCGCCUUGUUUGCCUUUGUCACCAUCAAUCUCCAUCAUUGUACUUCCCAACAGAGGAUUGAGCAUCA
# B13: chr1:58468927:58468928:-_ENSMUSG00000026034_ENSMUST00000148330|mus_hu|FALSE|FALSE (ssRNA)
# RNA: GGGAGUUCUACAGUCCGACGAUCAAUUACUGAAAAAGAUGUUCAUUACCUUAGCUAUGUACUUAAUGAACCAAAUUACCCAAACAAAAUAAACAUGGCAAUAUAAAAAUGUUAAGAAUUUACAAAGCUGUACAAAAUAACUUACAACAGAGGAUUGAGCAUCA
# B14: chr1:58468927:58468928:-_ENSMUSG00000026034_ENSMUST00000148330|mus_mus|mus_mus_mus_hu_False|18_88 (ssRNA)
# RNA: GGGAGUUCUACAGUCCGACGAUCAAUUACUGAAAAAGAUGUUCAUUUAUUUGGUUUUGUACUUAAUGAACCAAAUUACCCAAACAAAAUAAACAUGGCAAUAUAAAAAUGUUAAGAAAAUAACUUACUGUACAAAAUAACUUACAACAGAGGAUUGAGCAUCA
# Molecular target: T1, UNK ZnF1-3 (human, UniProt Q9C0B0 31-174)
# T1 sequence: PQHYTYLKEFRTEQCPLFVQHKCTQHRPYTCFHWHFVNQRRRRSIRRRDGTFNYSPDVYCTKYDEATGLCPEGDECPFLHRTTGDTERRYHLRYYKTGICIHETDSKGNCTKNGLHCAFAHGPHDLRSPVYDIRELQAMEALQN
# Assay: nsRBNS (natural sequence RNA bind-n-seq); RBNS binding buffer (assumed for nsRBNS): 25 mM Tris pH 7.5, 150 mM KCl, 3 mM MgCl2, 0.01% Triton X-100, 500 ug/ml BSA, 20 U/ml SUPERase-In, 4 C; UNK is unkempt and MSI1 is Musashi-1; names of the RNAs are library labels; protein concentration not given here; high values mean tight binding
row,Binder,binding signal
1,B1,4.27 enrichment R
2,B2,2.92 enrichment R
3,B3,1.35 enrichment R
4,B4,29 enrichment R
5,B5,18 enrichment R
6,B6,0.845 enrichment R
7,B7,3.47 enrichment R
8,B8,3.96 enrichment R
9,B9,0.51 enrichment R
10,B10,0.65 enrichment R
11,B11,0.515 enrichment R
12,B12,0.571 enrichment R
13,B13,1.24 enrichment R
14,B14,6.29 enrichment R
